Reference: PubChem BioAssay AID2778 (National Center for Advancing Translational Sciences (NCATS), 2010)
Inconclusive results are not listed. Calls of active or inactive are those of the source. Calls come from the whole dose curve; as a rule, active = well fitted inhibition curve with a large enough effect; inconclusive = small, poorly fitted or top-dose-only effect, or effect the other way; inactive = flat fitted curve, though single readings scatter.

Each compound was assayed against Menin (Homo sapiens) (UniProt O00255) (assay: Confirmation of Inhibitors Targeting the Menin-MLL Interaction in MLL Related Leukemias: Confirmation in an HTRF (commercial TR-FRET) Assay using His-tagged menin and biotin-labeled MLL peptide). Details: His-menin / biotin-MLL peptide binding; series mostly up to 126 µM.
Procedure, shortened: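 Compounds were incubated 1 hr at ambient with a preformed His6-menin (200 nM)/biotinylated MLL-w.t. peptide (80 nM) complex in Tris pH 7.5 buffer; anti-His Eu-cryptate (3.5 nM) and SA-XL665 (10 nM) added, TR-FRET read after 1h.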
Potency is the fitted concentration of half-maximal effect.

Chain of Menin (Homo sapiens) (O00255 whole entry, looked up): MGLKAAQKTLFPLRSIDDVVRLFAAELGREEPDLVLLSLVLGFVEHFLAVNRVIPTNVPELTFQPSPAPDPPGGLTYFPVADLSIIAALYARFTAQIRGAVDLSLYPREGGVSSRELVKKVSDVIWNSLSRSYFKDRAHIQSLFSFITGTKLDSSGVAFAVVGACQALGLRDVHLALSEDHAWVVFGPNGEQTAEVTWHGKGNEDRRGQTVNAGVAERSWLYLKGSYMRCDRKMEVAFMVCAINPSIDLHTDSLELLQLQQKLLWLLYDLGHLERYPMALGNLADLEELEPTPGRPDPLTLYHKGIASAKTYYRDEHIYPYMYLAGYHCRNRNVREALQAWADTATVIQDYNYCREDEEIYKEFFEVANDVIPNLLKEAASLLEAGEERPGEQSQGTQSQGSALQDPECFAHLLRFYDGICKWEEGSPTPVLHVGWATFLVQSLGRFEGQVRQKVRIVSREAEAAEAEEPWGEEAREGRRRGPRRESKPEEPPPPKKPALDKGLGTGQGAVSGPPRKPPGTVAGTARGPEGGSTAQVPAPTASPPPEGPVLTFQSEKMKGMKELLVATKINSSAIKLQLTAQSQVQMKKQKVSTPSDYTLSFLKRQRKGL

Potency, inactive:
Cc1ccc(NC(=O)C(C)N2C(=O)c3ccccc3C2=O)c(C)c1 (centres undefined)
CN1CCS/C1=C/C=C1/SC(=S)N(Cc2ccccc2)C1=O
Cc1ccccc1-c1n[nH]c(=S)n1C
C=C(C)[C@@H]1CC=C(CN2CCN(Cc3ccccc3)CC2)CC1
C[C@@H]1CN(C(=O)c2nc3ccc(Cl)cn3c2CNCC[C@@H]2C[C@@H]3C=C[C@H]2C3)C[C@H](C)O1
O=c1cc(O)c2ccccc2n1Cc1ccccc1F
CC(c1ccncn1)N(C)Cc1nc(-c2ccc(C(F)(F)F)cc2)no1 (centres undefined)
CC1CN(c2c3c(nc4ncnn24)CCCC3)CC(C)O1 (centres undefined)
CC(c1cc2ccccc2s1)N(O)C(N)=O (centres undefined)
Cc1ccc(NC(=O)CN(C)C(=O)COc2cccc3cccnc23)cc1
Cc1ccc(C(C[N+](=O)[O-])c2c(C)[nH]n(-c3ccccc3)c2=O)cc1 (centres undefined)
O=C(N/N=C/c1cn(-c2ccccc2)nc1-c1cc2ccccc2o1)c1ccccc1Br
O=C(NC1CCN(c2ncccn2)CC1)c1c(F)cccc1F
CC(=O)c1cccc(OCC(O)CNCC2COc3ccccc3O2)c1 (centres undefined)
O=C(NC(=S)N1CCCc2ccccc21)c1ccc([N+](=O)[O-])cc1
CCc1nn(C)c2c(=O)c(=O)c2n(C)[nH]1
C=CCN(CC=C)S(=O)(=O)c1ccc(NC(=S)NC(=O)/C=C/c2cccc3ccccc23)cc1
Cc1nn(-c2ccccc2)c2nc(N)c(C(N)=O)cc12
O=c1c2ccccc2nc(N/N=C/c2c(O)ccc3ccccc23)n1O
CC(NC(=O)c1cnc2ccccc2n1)c1ccccc1 (centres undefined)
CCCCn1c(SCC(=O)NCc2ccc(OC)c(C(=O)O)c2)nc2cc(S(N)(=O)=O)ccc21
CCOc1ccccc1N(CC(=O)Nc1ccccc1C(=O)N1CCCC1)S(C)(=O)=O
CN(C)CCc1c[nH]c2ccc(CC3COC(=O)N3)cc12 (centres undefined)
CCCN1CCN(CC(O)COC(c2ccc(OC)cc2)c2ccc(OC)cc2)CC1 (centres undefined)
Cc1ccc(C(=O)Sc2cccccc2=O)cc1
CC(=O)c1c(O)cc(O)cc1CC(=O)O
O=C(Nc1nccs1)C(Br)C(Br)c1ccccc1 (centres undefined)
N=c1oc2ccccc2cc1-c1nc(-c2ccc(Cl)cc2)cs1
Cc1c(CCOC(=O)CC23CC4CC(CC(C)(C4)C2)C3)sc[n+]1Cc1ccc([N+](=O)[O-])cc1
CCOC(=O)N1CCN(Cc2nnc(-c3ccccc3C)o2)CC1
CCCOc1ccc(C(=O)NNC(=S)NC(=O)c2cc(-c3ccc(Cl)cc3)nc3ccccc23)cc1

Potency, active:
CCc1cc2c(N3CCN(C(=O)c4ccco4)CC3)ncnc2s1 100 µM
CC(C)Sc1nc(N2CCOCC2)c2c3c(sc2n1)COC(C)(C)C3 316 µM
COc1ccccc1NS(=O)(=O)c1cc(N2Cc3ccccc3C2=N)ccc1N1CCOCC1 89.1 µM
